From PubChem BioAssay come the findings set out here.

The structures appear in SMILES notation. Active and inactive are the calls of the source. Unless noted, how the calls were made is not given here.

The subject of assay [1] is XIP peptide (Xip251-270) binding. Briefly: XIP fragment 251-270 binding compounds – biochemical, small-molecule microarray, fluorescence 635/667 nm, 0.1 µg/mL protein, primary screen (AID 1182). The settings on record: fluorescent protein binding, 635 nm, higher = more signal, called active from +8 up or from −8 down.
The test system of a further assay is XIP peptide (Xip251-270). Kind of assay: compounds binding XIP fragment 251-270 – biochemical, small-molecule microarray, fluorescence 635/667 nm, 0.5 µg/mL protein, primary screen (AID 1183). The note with it: fluorescence 635 nm, higher = more signal.
Assay [2] can be described thus: blood-stage malaria parasite viability loss – strain 3D7, DAPI fluorescence, 100 nL, primary screen (AID 1184).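 Further: parasites grown inside human red blood cells in medium with human serum.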 The note with it: P. falciparum 3D7 growth, 3 d, higher = more signal.
Assay [3] addresses Homeobox protein Hox-A13 (Mus musculus) (UniProt Q62424). Kind of assay: disruptors of Hoxa13 oligonucleotide interaction – biochemical, fluorescence polarization, labeled oligonucleotide, primary screen (AID 1185). The note with it: Hoxa13:DNA binding, 15 min, higher = more signal, called active from +8 up or from −8 down. In general terms: In fluorescence polarisation assays a small probe gives low polarisation when free and higher when bound to something large.

Assay [4] can be described thus: blockers of DNA damage checkpoint Chk1 activation – imaging, HeLa, hydroxyurea, phospho-Chk1 antibody, percent positive cells, primary screen (AID 1186). The settings on record: hydroxyurea-induced phospho-Chk1 immunofluorescence imaging, higher = more signal.
Assay [5] in a line: blockers of DNA damage checkpoint Chk1 activation – imaging, HeLa, hydroxyurea, phospho-Chk1 nuclear intensity, primary screen (AID 1187). The note with it: hydroxyurea-induced phospho-Chk1 immunofluorescence imaging, higher = more signal.

Chain of Homeobox protein Hox-A13 (Mus musculus) (Q62424 whole entry, looked up): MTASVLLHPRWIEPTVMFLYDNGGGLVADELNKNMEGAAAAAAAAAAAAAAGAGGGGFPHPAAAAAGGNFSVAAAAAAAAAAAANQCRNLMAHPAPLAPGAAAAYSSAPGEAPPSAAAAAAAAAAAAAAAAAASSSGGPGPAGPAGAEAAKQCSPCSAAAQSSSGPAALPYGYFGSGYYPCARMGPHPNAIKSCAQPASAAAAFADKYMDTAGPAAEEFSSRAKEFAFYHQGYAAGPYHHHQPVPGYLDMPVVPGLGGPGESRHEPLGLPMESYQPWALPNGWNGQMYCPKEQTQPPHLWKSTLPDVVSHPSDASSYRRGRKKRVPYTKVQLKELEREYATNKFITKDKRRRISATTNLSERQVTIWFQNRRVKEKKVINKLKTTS

Take `CN(C)CCCC[C@@H]1NC(=O)[C@@H]2C[C@H](C(=O)NCCCCCNC(=O)CS)[C@H](c3ccc(O)cc3)N2C1=O`: the figures for the composite z-score (in assay [1]; with XIP peptide (Xip251-270)) were 0.207 (inactive) and -0.279, respectively. For the same compound, the z-score in assay [2] was 0.386; in assay [3], -0.848 (inactive); in assay [4], -0.205 (inactive); in assay [5], -0.456 (inactive).
On to `C=C(CCCC)/C(=C/C[C@H](OC(=O)c1ccncc1)c1cccc(OCCO)c1)c1cc(C(=O)OC)ccc1OC`, for which the composite z-score was 2.08 (inactive) in assay [1] and 0.305 in the assay with XIP peptide (Xip251-270). In addition, the z-score in assay [2] is -3.26; in assay [3], -4.52 (inactive); in assay [4] it was -0.433 (inactive); in assay [5], -0.355 (inactive).
Take `C=CC[C@]1(C(=O)O)N=C(c2ccc(OCCCO)cc2)O[C@H]1c1ccccc1`: the composite z-score is 1.81 (inactive) in assay [1] and 0.615 in the assay on XIP peptide (Xip251-270). Also, the z-score in assay [2] is -1.63; in assay [3] it was -4.1 (inactive); in assay [4], -0.0836 (inactive); in assay [5] it was 0.409 (inactive).
Take `COCCOC(=O)N1C(=O)[C@@]2(c3cc(C#CCNC(N)=O)ccc31)[C@H](c1ccccc1OCCO)N1[C@H](c3ccccc3)[C@H](c3ccccc3)OC(=O)[C@H]1[C@@H]2C(=O)NC[C@H](O)c1ccccc1`: the composite z-score is 0.88 (inactive) in assay [1] and 0.8 in the assay on XIP peptide (Xip251-270). Further, the z-score in assay [2] is -1.84; in assay [3], -3.26 (inactive); in assay [4], 0.0689 (inactive); in assay [5], -0.158 (inactive).
Consider `COC(=O)c1ccc(C#CC(NP(=O)(c2ccccc2)c2ccccc2)c2ccccc2)cc1` (stereo unspecified), for which the composite z-score was 0.238 (inactive) in assay [1] and -0.0253 with XIP peptide (Xip251-270). For the same compound, the z-score was -0.253 in assay [2], -3.02 (inactive) in assay [3], -1.14 (inactive) in assay [4] and -1.03 (inactive) in assay [5].
In the case of `CO[C@H]1O[C@H](CO)[C@@H](OC(=O)Nc2ccccc2)[C@H](OC(=O)Nc2ccc3c(c2)OCO3)[C@@H]1OC(=O)Nc1ccc2c(c1)OCO2`, the values for the composite z-score (in assay [1]; in the assay with XIP peptide (Xip251-270)) were 2.23 (inactive) and 0.863, respectively. Besides, the z-score in assay [2] was -1.9; in assay [3], -9.6 (active); in assay [4] it was 0.149 (inactive); in assay [5], 0.121 (inactive).
As to `CC(=O)NCCCC[C@@H]1NC(=O)[C@@H]2C[C@H](C(=O)NCc3ccc(F)cc3)[C@H](c3cccc(OCCO)c3)N2C1=O`, the composite z-score in assay [1] was 0.356 (inactive); in the assay on XIP peptide (Xip251-270), 0.117. Besides, the z-score in assay [2] was 0.447; in assay [3], -4.11 (inactive); in assay [4], 0.676 (inactive); in assay [5], 0.312 (inactive).
For `C[C@]1(C(=O)NCCN2CCOCC2)c2ccccc2C(=O)N(Cc2ccccc2)[C@H]1c1ccc(CO)cc1`, the composite z-score was 0.946 (inactive) in assay [1] and 0.78 in the assay on XIP peptide (Xip251-270). In addition, the z-score in assay [2] was -1.22; in assay [3] it was -3.99 (inactive); in assay [4], 0.0553 (inactive); in assay [5] it was 0.0648 (inactive).
As to `O=C(CS)NCCCCCNC(=O)[C@H]1C[C@H]2C(=O)N[C@@H](Cc3ccccc3)C(=O)N2[C@H]1c1ccc(O)cc1`, the composite z-score in assay [1] is 0.818 (inactive); in the assay on XIP peptide (Xip251-270), -0.072. For the same compound, the z-score is -0.0713 in assay [2], -2.65 (inactive) in assay [3], -0.319 (inactive) in assay [4] and 0.637 (inactive) in assay [5].
As to `COc1ccc([C@H]2C[C@H]3C(Br)=C[C@]2(OC)C(=O)[C@]32CO2)cc1`, the composite z-score in assay [1] was 0.288 (inactive); in the assay on XIP peptide (Xip251-270) it was 0.261. Moreover, the z-score was 0.755 in assay [2], -1.48 (inactive) in assay [3], -0.445 (inactive) in assay [4] and -0.0049 (inactive) in assay [5].
For `O=C(NCC(F)(F)F)[C@@H]1c2ccccc2C(=O)N(Cc2ccccc2Cl)[C@H]1c1ccc(CO)cc1`, the composite z-score in assay [1] was 0.0987 (inactive); in the assay with XIP peptide (Xip251-270), 0.0561. For the same compound, the z-score in assay [2] is -0.472; in assay [3] it was -2.37 (inactive); in assay [4], 0.178 (inactive); in assay [5] it was 0.449 (inactive).
Take `COCCOC(=O)N1C(=O)[C@@]2(c3ccccc31)[C@H](C(=O)N1CCc3cc(OC)c(OC)cc3C1)[C@H]1C(=O)O[C@H](c3ccccc3)[C@H](c3ccccc3)N1[C@@H]2c1ccccc1OCCO`: the composite z-score is 0.227 (inactive) in assay [1] and 0.741 with XIP peptide (Xip251-270). Further, the z-score in assay [2] is -1.9; in assay [3] it was -0.573 (inactive); in assay [4], -0.0955 (inactive); in assay [5] it was -0.08 (inactive).
Regarding `COC(=O)C[C@H]1O[C@]2(C(=O)N(C)c3ccccc32)[C@@H](C)[C@@H]1[Si](C)(C)c1ccc(OC)cc1`, the figures for the composite z-score (in assay [1]; with XIP peptide (Xip251-270)) were -0.539 (inactive) and 0.414, respectively. Further, the z-score in assay [2] was -2.41; in assay [3] it was -6.13 (inactive); in assay [4], 0.463 (inactive); in assay [5], 0.688 (inactive).
Take `O=C(NCc1ccccc1)c1ccc(Br)cc1[N+](=O)[O-]`: the values for the composite z-score (in assay [1]; with XIP peptide (Xip251-270)) were 0.103 (inactive) and 0.0871, respectively. Further, the z-score is 2.11 in assay [2], 0.513 (inactive) in assay [3], 0.225 (inactive) in assay [4] and 0.119 (inactive) in assay [5].
As for `NC(=O)NCC#Cc1ccc2c(c1)[C@]1(C(=O)N2)[C@H](C(=O)N2CCCCCCC2)[C@H]2C(=O)O[C@H](c3ccccc3)[C@H](c3ccccc3)N2[C@@H]1c1ccccc1OCCO`, the composite z-score in assay [1] was 4.02 (inactive); in the assay with XIP peptide (Xip251-270) it was 0.486. In addition, the z-score in assay [2] is -1.83; in assay [3] it was 4.43 (inactive); in assay [4], 0.323 (inactive); in assay [5] it was 0.671 (inactive).
Take `C=CCN1C(=O)[C@@]2(Cc3ccccc3)N=C(c3ccc(OCCCO)cc3)O[C@H]2c2ccccc21`: the values for the composite z-score (in assay [1]; in the assay on XIP peptide (Xip251-270)) were 1.67 (inactive) and 0.79, respectively. Also, the z-score is -1.92 in assay [2], -0.611 (inactive) in assay [3], -0.0856 (inactive) in assay [4] and -0.138 (inactive) in assay [5].
